In PubChem BioAssay (NCI):
This is part of a sample that, as a whole, favours compounds with a hit. Of some 79,000 tested, about 15% had one in any assay. A number with no mark means an inactive call. Activity calls are given as the source filed them. Cut-off read from the data, not from the text of the source: active = growth inhibition above about 70%; inactive = the rest.

Assay: NCI Yeast Anticancer Drug Screen. Data for the rad50 strain (AID 155);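 note: 0% = growth of vehicle-only cultures of the same strain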
Settings: S. cerevisiae rad50 strain growth inhibition; at 5.0 µM (retest, dose inferred, filed as 0.5); hits give high values
How it was run: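 Compounds were tested on a yeast strain with an engineered DNA damage repair alteration; the reported value is growth inhibition normalised to vehicle treatment.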

SMILES | growth inhibition
Nc1nc2c(ccc3ccccc32)s1 | -3%
O=C(O)CCCCC1CCCCC1.[Cu+2] | 31%
O=Cc1ccc(O)c2ccccc12 | -3%
CC(=Nc1ccc(N(C)C)cc1)c1ccccc1 | -8%
C/C(Cl)=N\OC(=O)Nc1ccc(C)cc1 | 4%
COC(=O)C1CCC(c2ccccc2)CC1C(=O)OC (stereo not given) | 2%
CCCCNC(=S)NC1C2CC3CC(C2)CC1C3 (stereo not given) | -8%
CCN(CC)CCOC(=O)CCN1CC2CCC(CC2)C1 | 14%
CCOc1ccc(-c2nc3ccc(-c4nc5ccc(N6CCN(C)CC6)cc5[nH]4)cc3[nH]2)cc1 | 28%
NC(CCC(=O)NC(CS(=O)(=O)O)C(=O)O)C(=O)O (stereo not given) | 1%
CSc1cc(C(=O)O)nc(N)n1 | 4%
CCN(CC)CCCNc1c(O)cc(C)c2sc3ccccc3c(=O)c12 | 17%
C=C1C(=O)OC2C1CC1OC2C(C)CCC/C(C)=C\CCC1(C)O (stereo not given) | 2%
O=C1C=CC2=Nc3ccccc3CCC2=C1 | -151%
CC(C)CC(CC(C)C)OP(=O)(O)OC(CC(C)C)CC(C)C | 7%
O=C(O)c1ccccc1Cc1ccc2c(c1)Cc1ccccc1-2 | 2%
Nc1c(F)cccc1F | -2%
COc1cc(OC)c(SSCCCCS(=O)O)c(OC)c1 | 0%
S=C1Nc2cnc3ccccc3c2SC1c1ccccc1 (stereo not given) | -5%
CC(C)CCCC(C)[C@H]1CCC(C2C[C@@H](O)[C@@H]3CC(O)[C@@H](O)C[C@]3(CO)C2=O)[C@]1(C)CCO (stereo not given in full) | -14%

SMILES | growth inhibition
CN(C)CC(CN(C)C)C(=O)c1ccc(Oc2ccc(Cl)c(Cl)c2)cc1 | 18%
CN1c2ccccc2C(C)(C)C12C=Cc1cc(O)ccc1O2 (stereo not given) | 20%
CC(C)Cc1ncc(CC(C)C)n(O)c1=O | 34%
Nc1ccc(SSc2ccc(N)cc2)cc1 | -2%
N#CCC1CC(=O)c2[nH]c3ccccc3c2C1 (stereo not given) | -157%
O=C1c2ccccc2C(=O)c2sccc21 | -97%
CC/C(=C(\CC)c1ccc(O)c(CN(C)C)c1)c1ccc(OC)cc1 | 9%
O=S(=O)(O)N=Nc1ccc(O)cc1 | 65%
O=C1CCSC(=S)N1c1ccc(N=Nc2ccccc2)cc1 | 57%
CC(C)C(=O)NNc1ccccc1 | 28%
O=C(CBr)c1ccc2cc(Br)c3ccccc3c2c1 | 55%
O=C1c2cc3c(cc2CC1Br)CCC3 (stereo not given) | 99% (active)
O=C1NC(=O)N(c2ccc(Cl)c(Cl)c2)C1=O | -1%
C[n+]1c(-c2cccc(OCCOCCOc3cccc(-c4c5cc(N)ccc5c5ccc(N)cc5[n+]4C)c3)c2)c2cc(N)ccc2c2ccc(N)cc21 | 36%
N#CC(C#N)C(C#N)c1ccc(Cl)c(Cl)c1 (stereo not given) | 79% (active)
CCCCCCCCCCCCOC(=O)C[n+]1cccc(C(=O)Nc2ccc(Cl)cc2)c1 | 76% (active)
CCC(=O)c1ccc2ccc3ccccc3c2c1 | 6%
Cc1ccc(S(=O)(=O)NC(=O)CC2CCCCC2)cc1 | 14%
c1ccc(N/N=C(/CC/C(=N\Nc2ccccc2)c2ccccc2)c2ccccc2)cc1 | 6%
Cc1c(N)cc(I)cc1[N+](=O)[O-] | 2%

Same assay, conditions: S. cerevisiae rad50 strain growth inhibition; at 50.0 µM (retest, dose inferred, filed as 5.0); hits give high values

SMILES | growth inhibition
Nc1nc2c(ccc3ccccc32)s1 | 36%
O=C(O)CCCCC1CCCCC1.[Cu+2] | 94% (active)
O=Cc1ccc(O)c2ccccc12 | 66%
CC(=Nc1ccc(N(C)C)cc1)c1ccccc1 | 60%
C/C(Cl)=N\OC(=O)Nc1ccc(C)cc1 | 99% (active)
COC(=O)C1CCC(c2ccccc2)CC1C(=O)OC (stereo not given) | 10%
CCCCNC(=S)NC1C2CC3CC(C2)CC1C3 (stereo not given) | 78% (active)
CCN(CC)CCOC(=O)CCN1CC2CCC(CC2)C1 | 15%
CCOc1ccc(-c2nc3ccc(-c4nc5ccc(N6CCN(C)CC6)cc5[nH]4)cc3[nH]2)cc1 | 98% (active)
NC(CCC(=O)NC(CS(=O)(=O)O)C(=O)O)C(=O)O (stereo not given) | 6%
CSc1cc(C(=O)O)nc(N)n1 | -4%
CCN(CC)CCCNc1c(O)cc(C)c2sc3ccccc3c(=O)c12 | 98% (active)
C=C1C(=O)OC2C1CC1OC2C(C)CCC/C(C)=C\CCC1(C)O (stereo not given) | 8%
O=C1C=CC2=Nc3ccccc3CCC2=C1 | 95% (active)
CC(C)CC(CC(C)C)OP(=O)(O)OC(CC(C)C)CC(C)C | 76% (active)
O=C(O)c1ccccc1Cc1ccc2c(c1)Cc1ccccc1-2 | 76% (active)
Nc1c(F)cccc1F | 8%
COc1cc(OC)c(SSCCCCS(=O)O)c(OC)c1 | 14%
S=C1Nc2cnc3ccccc3c2SC1c1ccccc1 (stereo not given) | 98% (active)
CC(C)CCCC(C)[C@H]1CCC(C2C[C@@H](O)[C@@H]3CC(O)[C@@H](O)C[C@]3(CO)C2=O)[C@]1(C)CCO (stereo not given in full) | 99% (active)

SMILES | growth inhibition
CN(C)CC(CN(C)C)C(=O)c1ccc(Oc2ccc(Cl)c(Cl)c2)cc1 | 96% (active)
CN1c2ccccc2C(C)(C)C12C=Cc1cc(O)ccc1O2 (stereo not given) | 31%
CC(C)Cc1ncc(CC(C)C)n(O)c1=O | 97% (active)
Nc1ccc(SSc2ccc(N)cc2)cc1 | 97% (active)
N#CCC1CC(=O)c2[nH]c3ccccc3c2C1 (stereo not given) | -137%
O=C1c2ccccc2C(=O)c2sccc21 | 91% (active)
CC/C(=C(\CC)c1ccc(O)c(CN(C)C)c1)c1ccc(OC)cc1 | 87% (active)
O=S(=O)(O)N=Nc1ccc(O)cc1 | 98% (active)
O=C1CCSC(=S)N1c1ccc(N=Nc2ccccc2)cc1 | 94% (active)
CC(C)C(=O)NNc1ccccc1 | 77% (active)
O=C(CBr)c1ccc2cc(Br)c3ccccc3c2c1 | 94% (active)
O=C1c2cc3c(cc2CC1Br)CCC3 (stereo not given) | 99% (active)
O=C1NC(=O)N(c2ccc(Cl)c(Cl)c2)C1=O | 8%
C[n+]1c(-c2cccc(OCCOCCOc3cccc(-c4c5cc(N)ccc5c5ccc(N)cc5[n+]4C)c3)c2)c2cc(N)ccc2c2ccc(N)cc21 | 96% (active)
N#CC(C#N)C(C#N)c1ccc(Cl)c(Cl)c1 (stereo not given) | 99% (active)
CCCCCCCCCCCCOC(=O)C[n+]1cccc(C(=O)Nc2ccc(Cl)cc2)c1 | 98% (active)
CCC(=O)c1ccc2ccc3ccccc3c2c1 | 60%
Cc1ccc(S(=O)(=O)NC(=O)CC2CCCCC2)cc1 | 89% (active)
c1ccc(N/N=C(/CC/C(=N\Nc2ccccc2)c2ccccc2)c2ccccc2)cc1 | 77% (active)
Cc1c(N)cc(I)cc1[N+](=O)[O-] | 12%
